Measurements: PubChem BioAssay (NCI)
This is part of a sample that, as a whole, favours compounds with a hit. Of some 83,000 tested, about 20% had one in any assay.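 Activity criterion: percent growth below 10, measured after cells in 96-well plates were exposed to a single compound concentration for 48 hours.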 A number with no mark means an inactive call. Activity calls are given as the source filed them.

System: HL-60(TB) leukemia
Assay: NCI-60 one-dose screen, 48 h (100 = growth as untreated, 0 = no growth, -100 = all killed)
Settings: 10 µM unless noted

Structure (SMILES)	growth
CN(C)c1ccc(-c2cc(-c3ccc(Nc4nc(Nc5ccccc5)nc(Nc5ccc(Cl)cc5)n4)cc3)nc(N)n2)cc1	56.3%
CCCCCCCCN(CCCCCCCC)C(=N)c1ccnc2ccccc12	-68.5% (active)
C[C@H]1[C@H](C)CC[C@]2(COC(=O)CCC(=O)O)CC[C@]3(C)C(=CC[C@@H]4[C@@]5(C)CCCNC(C)(C)[C@@H]5CC[C@]43C)[C@H]12	49.3% [100 µM]
COc1ccc(-c2c(N)n[nH]c2-c2ccc(Cl)cc2O)cc1OC	91.9%
O=C(CN1CCOCC1)Nc1ccc2ncnc(Nc3ccc(Oc4cccc(F)c4)c(Cl)c3)c2c1	84.5%
COc1ccc(-c2cncnc2N)cc1OC	95.8%
O=C1C=CC(=O)N1c1cccc2c1CCCC2	34.2%
NCCN1CCNCC1	97.6%
Clc1ccc2c(c1)N(c1ncnc3ccc(-c4cnc5[nH]ccc5c4)cc13)CC2	16.3%
NC1=C(/C(N)=N/O)C(c2ccccc2)c2ccc3ccccc3c2O1 (stereo not given)	-19% (active)
COc1ccc(C(C#N)=C2C=CC(=NO)C=C2)cc1	52.4%
Cc1ccc(-c2cc(-c3ccccc3C)[nH]c(=O)c2C#N)s1	80.4%
CCCCOP(=O)(OCCCC)C(C(=O)OCC)C(CC(=O)OCC)C(=O)OCC (stereo not given)	102%
Cc1nc(NN)c([N+](=O)[O-])c(NN)n1	68.1%
Cc1ccc(N=Nc2c(N)nn(-c3ccccc3)c2N)cc1	17.5%
